From PubChem BioAssay (NCI)
The panel holds about 83,000 compounds, 20% with a hit somewhere; the sample as a whole holds those more often.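 Plates (96-well) were seeded with cells, treated with compound at one concentration, and incubated for 48 hours before percent growth was determined.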 A number with no mark means an inactive call. Activity calls are given as the source filed them. Rule for the calls: active = growth percent below 10; inactive = the rest.

What was measured:
Assay in all cases: NCI-60 one-dose screen, 48 h (100 = growth as untreated, 0 = no growth, -100 = all killed)
Conditions in all cases: 10 µM unless noted
T-47D breast = system: T-47D breast
BT-549 breast = system: BT-549 breast
MDA-MB-435 melanoma = system: MDA-MB-435 melanoma
SW-620 colon = system: SW-620 colon
MCF7 breast = system: MCF7 breast
HCT-116 colon = system: HCT-116 colon
HCC-2998 colon = system: HCC-2998 colon
KM12 colon = system: KM12 colon

| SMILES | growth (T-47D breast) | growth (BT-549 breast) | growth (MDA-MB-435 melanoma) | growth (SW-620 colon) | growth (MCF7 breast) | growth (HCT-116 colon) | growth (HCC-2998 colon) | growth (KM12 colon) |
| --- | --- | --- | --- | --- | --- | --- | --- | --- |
| O=C(Cc1ccc([N+](=O)[O-])cc1)Oc1ccccc1 | 109% | 106% | 122% | 114% | 107% | 114% | 106% | 118% |
| CS(=O)(=O)c1ccc(Cl)c([N+](=O)[O-])c1 | 104% | 111% | 99.1% | 67.9% | 107% | 105% | 109% | 75.3% |
| N=C(N)c1ccc(-c2ccc(-c3ccco3)o2)cc1F | -27.8% (active) | 25% | -59.1% (active) | -11.3% (active) | -13.7% (active) | -21.2% (active) | -74.7% (active) | 4.94% (active) |
| O=C(Nc1cccc(C2=NCCN2)c1)c1ccc(N=Nc2ccc(C(=O)Nc3cccc(C4=NCCN4)c3)cc2)cc1 | 46.5% | 69.1% | 47.9% | 70.7% | 62.4% | 53.1% | 79.4% | 72.8% |
| ClC1(Cl)C2CCCCCCC21 (centres undefined) | 108% | 101% | 104% | 107% | 98.5% | 110% | 114% | 109% |
| CCCCCCCCCCCCC1CCC(=O)O1 (centres undefined) | 74.1% | 96.5% | 98.8% | 90.3% | 93.4% | 95.2% | 104% | 100% |
| ClC1=NC(Cl)C(Cl)=N/C1=N\c1ncn[nH]1 (centres undefined) | -38.3% (active) | 91.4% | 13.8% | -78.7% (active) | 5.67% (active) | -70.2% (active) | 53.6% | 26.4% |
| CCCCn1cnc2c(SCc3ccc([N+](=O)[O-])cc3)nc(N)nc21 | 80% | 90.4% | 98% | 109% | 91.2% | 92.5% | 90.7% | 97.9% |
| COc1ccc(CNc2c3ccccc3nc3ccc(OC)cc23)cc1 | 34.2% | 43% | 19% | 15.8% | -29.8% (active) | 12.7% | -57.6% (active) | 27.6% |
| CN(C)CCCn1c(=O)c2cc([N+](=O)[O-])ccc2c2cnc3[nH]ccc3c21 | 86.5% | 68.7% | 67.7% | 33.1% | -12% (active) | 12.4% | 60% | 47.9% |
| CC1(C)CN(CCNc2nccc(-c3c(-c4cccc(O)c4)nc4sccn34)n2)S(=O)(=O)N1 | 75.6% | 80.9% | 19.9% | 87.6% | 70% | 28% | 93.4% | 76.4% |
| NC(=O)c1ccc[n+](Cc2ccccc2)c1 | 106% | 118% | 98.2% | 102% | 103% | 99.9% | 102% | 102% |
| CCOC(=O)Cc1cc(Br)c(OCc2ccccc2)c(Br)c1 | 85.6% | 98.3% | 96.3% | 113% | 107% | 93.8% | 98.5% | 107% |
| O=C(O)c1cc2cc(OCc3ccccc3)ccc2[nH]1 | 101% | 84.9% | 111% | 102% | 62.4% | 100% | 104% | 96.8% |
| COc1cc(-c2nn(C(=O)NCCN3CCN(C)CC3)cc2-c2ccncc2)ccc1Cl | 62.2% | 88.1% | 80.4% | 111% | 76.5% | 76.9% | 93.7% | 96.4% |
| Cn1c(-c2ccccc2)cc(=O)n1-c1ccccc1 | 102% | 110% | 98.4% | 117% | 93.6% | 100% | 100% | 103% |
| Fc1ccc(-c2nc(-c3ccc(-c4nc5ccc(F)cc5[nH]4)cc3)no2)cc1 | 62.8% | 60.1% | 68.2% | 64.7% | 52.5% | 73% | 82.2% | 60.5% |
| CCCCCCCCCCCCNC(=O)N[C@H](C(=O)N[C@H]1/C=C/CCNC(=O)/C=C/[C@H](C)NC1=O)C(C)C | -41.9% (active) | -87.2% (active) | -40.1% (active) | -22.3% (active) | 14.1% | -85.2% (active) | -95.8% (active) | -62.4% (active) |
| Cc1ccncc1NC=O | 102% | 132% | 105% | 99.2% | 95.9% | 108% | 113% | 103% |
| NC(=S)N1N=C(c2ccc(Cl)cc2)CC1c1cc2ccccc2[nH]c1=O (centres undefined) | 89.2% | 102% | 104% | 108% | 95.5% | 103% | 111% | 114% |
| CC(C)CCSc1nc(-c2ccc(F)cc2)c(C#N)c(N2CCCCC2)n1 | 79% | 91.4% | 100% | 95.6% | 93.6% | 88% | 102% | 94.5% |
| CN1C2CCC1/C(=C\c1ccc(F)cc1)C(=O)/C2=C/c1ccc(F)cc1 | 41.2% | 39.6% | 31.3% | 38.2% | 24.5% | 9.46% (active) | 82.6% | 31.3% |
| Clc1ccccc1CNc1c2ccccc2nc2ccccc12 | 30.4% | 38.1% | 27.2% | 9.61% (active) | -0.21% (active) | 8.1% (active) | -17.2% (active) | 22% |
| CC(=O)NC1C(O[C@H]2C[C@H]3[C@@H]4CC=C5C[C@@H](O)CC[C@]5(C)[C@H]4CC[C@]3(C)[C@H]2[C@H](C)C(=O)CCC(C)C)OCC(O)C1O (some centres undefined) | 45.4% | 31.3% | 35.3% | 49.4% | 43.4% | 31.8% | 89.5% | 70.1% |
| c1ccc(-c2ccc(-c3ccccc3)[nH]2)cc1 | 89.6% | 99.8% | 97.9% | 105% | 85.9% | 92.7% | 99.9% | 97% |
| COC(=O)[C@H](Cc1cn(C)cn1)NC(=O)[C@H](CC(C)C)NC(=O)Nc1cc(C(F)(F)F)cc(C(F)(F)F)c1 | -64.9% [100 µM] (active) | -95.6% [100 µM] (active) | -97.1% [100 µM] (active) | -43.6% [100 µM] (active) | -86.5% [100 µM] (active) | -98% [100 µM] (active) | -90.3% [100 µM] (active) | -95.4% [100 µM] (active) |
| NC(CCC(=O)NC(CS)C(=O)NCC(=O)O)C(=O)O (centres undefined) | 107% | 119% | 106% | 103% | 103% | 114% | 60% | 108% |
| O=C1CCCN1C1CCN2CCCc3cccc1c32 (centres undefined) | 94.1% | 134% | 108% | 108% | 96.9% | 101% | 105% | 109% |
